# According to PMC7862700, “An all-to-all approach to the identification of sequence-specific readers for epigenetic DNA modifications on cytosine”:
# What was measured:
# Experiment in all cases: DAPPL (digital affinity profiling via proximity ligation, sequencing); 10 mM Tris-HCl pH 7.5, 50 mM NaCl, 1 mM DTT, 4% glycerol, room temperature, 30 min; GST-TFs on glutathione beads, 16-mer random dsDNA library, 0.1% formaldehyde crosslink after washing; high values mean tight binding
# Settings in all cases: protein: recombinant; tags: N-terminal GST; dsDNA, one strand shown
# FLI1 = target: T1, FLI1 (Homo sapiens, UniProt Q01543 1-452)
# T1 sequence: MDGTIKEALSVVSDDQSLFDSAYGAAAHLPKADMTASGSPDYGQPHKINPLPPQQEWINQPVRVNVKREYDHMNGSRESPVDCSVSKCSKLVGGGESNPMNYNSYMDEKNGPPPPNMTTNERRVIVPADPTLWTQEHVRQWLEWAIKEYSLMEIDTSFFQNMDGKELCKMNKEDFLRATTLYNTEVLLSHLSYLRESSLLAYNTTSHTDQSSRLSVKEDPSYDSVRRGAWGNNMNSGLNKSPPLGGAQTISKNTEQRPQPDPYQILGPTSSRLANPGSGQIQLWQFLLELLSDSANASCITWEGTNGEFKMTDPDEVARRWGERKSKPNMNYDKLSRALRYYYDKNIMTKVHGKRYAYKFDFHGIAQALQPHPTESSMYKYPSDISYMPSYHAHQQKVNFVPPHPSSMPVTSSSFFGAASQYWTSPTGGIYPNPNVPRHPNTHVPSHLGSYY
# Outline: (§1)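 Binding signal is given per hexamer as its read frequency for a factor divided by its frequency in the tag-only sample. GST-fused human transcription factors were expressed in yeast, captured on glutathione beads, barcoded with DNA and pooled with that sample, then incubated with 200 nmole of a 16-mer random double-stranded DNA library in Tris/NaCl/DTT/glycerol buffer for 30 min at room temperature. The pools were then washed, crosslinked, proximity-ligated, amplified by PCR and sequenced on an Illumina NextSeq500.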
# ELK1 = target: T2, ELK1 (Homo sapiens, UniProt P19419 1-428)
# T2 sequence: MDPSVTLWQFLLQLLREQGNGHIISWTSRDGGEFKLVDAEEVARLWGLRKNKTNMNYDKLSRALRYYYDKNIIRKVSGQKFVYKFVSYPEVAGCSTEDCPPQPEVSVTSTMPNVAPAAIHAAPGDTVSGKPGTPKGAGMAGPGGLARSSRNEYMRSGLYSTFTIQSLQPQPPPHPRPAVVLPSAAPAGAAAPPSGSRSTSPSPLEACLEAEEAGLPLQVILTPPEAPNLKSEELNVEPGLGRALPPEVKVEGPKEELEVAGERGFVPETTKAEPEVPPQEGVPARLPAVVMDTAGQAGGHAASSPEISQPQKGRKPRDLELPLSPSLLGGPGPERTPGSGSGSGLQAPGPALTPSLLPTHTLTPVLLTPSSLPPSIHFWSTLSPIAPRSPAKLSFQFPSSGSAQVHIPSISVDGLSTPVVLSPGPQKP
# Outline: as §1
# GABPA = target: T3, GABPA (Homo sapiens, UniProt Q06546 1-454)
# T3 sequence: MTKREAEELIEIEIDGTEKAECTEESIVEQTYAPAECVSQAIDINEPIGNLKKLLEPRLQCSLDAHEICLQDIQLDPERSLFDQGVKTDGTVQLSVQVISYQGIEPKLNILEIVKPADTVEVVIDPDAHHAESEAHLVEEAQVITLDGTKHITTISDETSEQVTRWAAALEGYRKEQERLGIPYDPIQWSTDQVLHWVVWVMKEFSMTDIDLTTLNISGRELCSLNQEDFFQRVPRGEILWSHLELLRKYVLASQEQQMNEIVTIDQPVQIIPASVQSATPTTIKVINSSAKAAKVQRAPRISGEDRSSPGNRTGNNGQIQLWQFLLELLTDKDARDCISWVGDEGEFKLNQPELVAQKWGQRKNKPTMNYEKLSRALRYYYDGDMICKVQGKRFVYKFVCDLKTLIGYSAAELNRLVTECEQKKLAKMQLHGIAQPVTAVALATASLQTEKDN
# Outline: as §1
# ERG = target: T4, ERG (Homo sapiens, UniProt P11308 1-479)
# T4 sequence: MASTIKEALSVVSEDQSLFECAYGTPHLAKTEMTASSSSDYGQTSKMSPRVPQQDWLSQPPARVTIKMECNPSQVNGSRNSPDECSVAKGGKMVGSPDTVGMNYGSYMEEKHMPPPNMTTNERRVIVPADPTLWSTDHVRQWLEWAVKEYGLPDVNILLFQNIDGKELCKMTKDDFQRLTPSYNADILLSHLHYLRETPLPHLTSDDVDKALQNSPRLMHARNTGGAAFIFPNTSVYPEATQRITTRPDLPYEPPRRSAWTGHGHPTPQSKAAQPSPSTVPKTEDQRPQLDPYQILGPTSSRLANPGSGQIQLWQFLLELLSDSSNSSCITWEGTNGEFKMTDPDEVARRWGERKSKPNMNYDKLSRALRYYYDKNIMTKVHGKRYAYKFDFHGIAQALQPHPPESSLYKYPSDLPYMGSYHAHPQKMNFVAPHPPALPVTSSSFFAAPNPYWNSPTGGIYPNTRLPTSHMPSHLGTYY
# Outline: as §1
# ELF1 = ELF1 (Homo sapiens, UniProt P32519 1-619)
# Outline: as §1
# EHF = target: T5, EHF (Homo sapiens, UniProt Q9NZC4 1-300)
# T5 sequence: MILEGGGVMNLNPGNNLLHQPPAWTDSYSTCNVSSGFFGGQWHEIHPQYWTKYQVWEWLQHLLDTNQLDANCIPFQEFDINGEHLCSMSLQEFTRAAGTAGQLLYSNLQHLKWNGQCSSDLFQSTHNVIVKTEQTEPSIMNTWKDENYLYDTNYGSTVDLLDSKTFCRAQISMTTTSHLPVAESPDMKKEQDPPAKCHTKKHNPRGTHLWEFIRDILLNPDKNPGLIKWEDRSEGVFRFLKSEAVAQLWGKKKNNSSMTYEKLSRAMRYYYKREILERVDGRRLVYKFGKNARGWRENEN
# Outline: as §1
# SPIB = SPIB (Homo sapiens, UniProt Q01892 1-262)
# Outline: as §1
# ELK3 = target: T6, ELK3 (Homo sapiens, UniProt P41970 1-407)
# T6 sequence: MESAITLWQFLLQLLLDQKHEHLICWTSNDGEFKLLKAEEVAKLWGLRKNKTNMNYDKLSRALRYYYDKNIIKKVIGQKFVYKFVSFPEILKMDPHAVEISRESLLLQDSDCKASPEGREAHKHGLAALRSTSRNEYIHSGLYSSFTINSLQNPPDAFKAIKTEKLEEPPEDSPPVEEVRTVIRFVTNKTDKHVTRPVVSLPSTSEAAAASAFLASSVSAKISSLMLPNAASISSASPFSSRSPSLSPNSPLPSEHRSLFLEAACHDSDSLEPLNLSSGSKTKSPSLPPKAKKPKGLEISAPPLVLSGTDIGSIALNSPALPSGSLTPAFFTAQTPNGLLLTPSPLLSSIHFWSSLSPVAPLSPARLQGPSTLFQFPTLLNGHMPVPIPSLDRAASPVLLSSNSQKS
# Outline: as §1
# FEV = target: T7, FEV (Homo sapiens, UniProt Q99581 1-238)
# T7 sequence: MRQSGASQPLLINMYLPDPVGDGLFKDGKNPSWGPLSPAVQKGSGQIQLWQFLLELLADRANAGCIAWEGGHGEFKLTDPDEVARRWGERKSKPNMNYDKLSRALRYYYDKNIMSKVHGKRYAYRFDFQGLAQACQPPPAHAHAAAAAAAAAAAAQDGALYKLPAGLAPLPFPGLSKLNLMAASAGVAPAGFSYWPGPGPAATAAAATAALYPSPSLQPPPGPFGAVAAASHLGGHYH
# Outline: as §1
# ETV5 = ETV5 (Homo sapiens, UniProt P41161 1-510)
# Outline: as §1
# SPIC = target: T8, SPIC (Homo sapiens, UniProt Q8N5J4 1-248)
# T8 sequence: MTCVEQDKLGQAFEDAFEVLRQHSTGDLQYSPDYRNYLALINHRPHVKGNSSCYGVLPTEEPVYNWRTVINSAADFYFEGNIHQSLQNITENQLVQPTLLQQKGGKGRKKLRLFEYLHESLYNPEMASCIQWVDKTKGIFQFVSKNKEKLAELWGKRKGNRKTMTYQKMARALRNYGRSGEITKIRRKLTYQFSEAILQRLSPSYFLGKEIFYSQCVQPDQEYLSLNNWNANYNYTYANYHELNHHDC
# Outline: as §1
# ELF4 = ELF4 (Homo sapiens, UniProt Q99607 1-663)
# Outline: as §1
# ETV1 = ETV1 (Homo sapiens, UniProt P50549 1-477)
# Outline: as §1
# ERF = target: T9, ERF (Homo sapiens, UniProt P50548 1-548)
# T9 sequence: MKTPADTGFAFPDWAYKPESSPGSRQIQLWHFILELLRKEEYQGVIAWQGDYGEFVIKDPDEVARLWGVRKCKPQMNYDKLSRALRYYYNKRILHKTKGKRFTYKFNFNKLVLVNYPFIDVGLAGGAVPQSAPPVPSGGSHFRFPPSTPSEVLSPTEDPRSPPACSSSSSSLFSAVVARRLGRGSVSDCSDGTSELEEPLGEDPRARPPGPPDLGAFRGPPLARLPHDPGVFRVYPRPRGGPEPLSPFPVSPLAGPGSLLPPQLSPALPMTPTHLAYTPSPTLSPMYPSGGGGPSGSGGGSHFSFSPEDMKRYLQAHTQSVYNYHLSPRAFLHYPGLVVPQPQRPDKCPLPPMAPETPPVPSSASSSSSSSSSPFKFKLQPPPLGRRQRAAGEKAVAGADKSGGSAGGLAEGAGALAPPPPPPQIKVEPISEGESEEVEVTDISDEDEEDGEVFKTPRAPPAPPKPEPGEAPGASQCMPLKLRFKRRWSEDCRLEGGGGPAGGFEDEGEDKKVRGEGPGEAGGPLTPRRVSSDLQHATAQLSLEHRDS
# Outline: as §1
# ETV3L = target: T10, ETV3L (Homo sapiens, UniProt Q6ZN32 1-361)
# T10 sequence: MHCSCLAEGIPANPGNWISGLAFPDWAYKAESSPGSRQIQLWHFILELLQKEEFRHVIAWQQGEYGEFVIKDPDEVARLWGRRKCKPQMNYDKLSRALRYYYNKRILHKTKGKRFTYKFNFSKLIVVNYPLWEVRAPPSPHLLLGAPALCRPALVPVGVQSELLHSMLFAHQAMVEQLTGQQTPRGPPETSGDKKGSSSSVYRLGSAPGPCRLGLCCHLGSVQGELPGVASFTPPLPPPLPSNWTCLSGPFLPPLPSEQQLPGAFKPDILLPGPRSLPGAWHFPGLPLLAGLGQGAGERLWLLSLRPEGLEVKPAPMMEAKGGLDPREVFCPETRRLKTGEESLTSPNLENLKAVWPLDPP
# Outline: as §1
# ETS2 = target: T11, ETS2 (Homo sapiens, UniProt P15036 1-469)
# T11 sequence: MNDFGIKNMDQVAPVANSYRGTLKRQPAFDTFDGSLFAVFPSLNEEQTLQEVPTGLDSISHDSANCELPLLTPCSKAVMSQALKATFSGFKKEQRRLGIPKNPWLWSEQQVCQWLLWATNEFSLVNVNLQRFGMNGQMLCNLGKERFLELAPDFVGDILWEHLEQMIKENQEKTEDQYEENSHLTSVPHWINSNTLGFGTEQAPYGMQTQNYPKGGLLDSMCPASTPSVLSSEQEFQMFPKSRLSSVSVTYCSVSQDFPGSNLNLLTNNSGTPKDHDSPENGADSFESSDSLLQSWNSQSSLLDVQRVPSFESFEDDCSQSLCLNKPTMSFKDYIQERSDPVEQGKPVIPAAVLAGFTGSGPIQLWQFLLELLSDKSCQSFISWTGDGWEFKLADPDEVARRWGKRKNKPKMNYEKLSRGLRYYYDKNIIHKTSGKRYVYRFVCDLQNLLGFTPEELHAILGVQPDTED
# Outline: as §1
# ETV3 = target: T12, ETV3 (Homo sapiens, UniProt P41162-2 1-143)
# T12 sequence: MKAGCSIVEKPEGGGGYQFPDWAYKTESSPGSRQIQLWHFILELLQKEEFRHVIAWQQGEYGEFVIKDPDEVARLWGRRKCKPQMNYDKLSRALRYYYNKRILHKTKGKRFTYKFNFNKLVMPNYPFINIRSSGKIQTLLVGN
# Outline: as §1
# ETV6 = ETV6 (Homo sapiens, UniProt P41212 1-452)
# Outline: as §1
# Chain of ETV6 (P41212 whole entry): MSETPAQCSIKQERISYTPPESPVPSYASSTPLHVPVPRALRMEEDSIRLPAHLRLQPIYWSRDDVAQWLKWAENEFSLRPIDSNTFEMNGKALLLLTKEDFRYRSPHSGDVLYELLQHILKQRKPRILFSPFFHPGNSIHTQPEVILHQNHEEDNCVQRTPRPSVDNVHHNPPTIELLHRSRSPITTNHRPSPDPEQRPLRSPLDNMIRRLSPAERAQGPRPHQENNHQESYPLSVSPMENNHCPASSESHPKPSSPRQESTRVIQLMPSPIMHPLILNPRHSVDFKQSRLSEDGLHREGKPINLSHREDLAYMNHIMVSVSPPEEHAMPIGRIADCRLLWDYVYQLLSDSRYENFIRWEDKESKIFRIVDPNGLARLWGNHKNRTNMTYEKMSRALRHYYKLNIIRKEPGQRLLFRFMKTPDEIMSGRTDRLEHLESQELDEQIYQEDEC
# Chain of ETV5 (P41161 whole entry): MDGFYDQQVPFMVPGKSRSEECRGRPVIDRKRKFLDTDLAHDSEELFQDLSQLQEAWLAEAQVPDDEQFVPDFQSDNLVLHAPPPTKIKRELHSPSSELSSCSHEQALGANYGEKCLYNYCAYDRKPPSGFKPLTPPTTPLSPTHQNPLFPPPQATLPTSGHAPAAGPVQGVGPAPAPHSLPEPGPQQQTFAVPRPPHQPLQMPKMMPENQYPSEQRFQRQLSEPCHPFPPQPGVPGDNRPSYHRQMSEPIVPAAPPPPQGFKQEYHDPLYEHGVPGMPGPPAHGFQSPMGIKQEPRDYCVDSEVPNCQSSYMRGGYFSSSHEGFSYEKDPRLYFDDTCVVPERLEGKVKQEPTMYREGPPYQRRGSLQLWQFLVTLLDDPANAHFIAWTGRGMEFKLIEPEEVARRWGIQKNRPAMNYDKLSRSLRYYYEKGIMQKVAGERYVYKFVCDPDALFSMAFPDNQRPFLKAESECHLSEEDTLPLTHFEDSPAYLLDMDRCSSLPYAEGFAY
# Chain of ELF4 (Q99607 whole entry): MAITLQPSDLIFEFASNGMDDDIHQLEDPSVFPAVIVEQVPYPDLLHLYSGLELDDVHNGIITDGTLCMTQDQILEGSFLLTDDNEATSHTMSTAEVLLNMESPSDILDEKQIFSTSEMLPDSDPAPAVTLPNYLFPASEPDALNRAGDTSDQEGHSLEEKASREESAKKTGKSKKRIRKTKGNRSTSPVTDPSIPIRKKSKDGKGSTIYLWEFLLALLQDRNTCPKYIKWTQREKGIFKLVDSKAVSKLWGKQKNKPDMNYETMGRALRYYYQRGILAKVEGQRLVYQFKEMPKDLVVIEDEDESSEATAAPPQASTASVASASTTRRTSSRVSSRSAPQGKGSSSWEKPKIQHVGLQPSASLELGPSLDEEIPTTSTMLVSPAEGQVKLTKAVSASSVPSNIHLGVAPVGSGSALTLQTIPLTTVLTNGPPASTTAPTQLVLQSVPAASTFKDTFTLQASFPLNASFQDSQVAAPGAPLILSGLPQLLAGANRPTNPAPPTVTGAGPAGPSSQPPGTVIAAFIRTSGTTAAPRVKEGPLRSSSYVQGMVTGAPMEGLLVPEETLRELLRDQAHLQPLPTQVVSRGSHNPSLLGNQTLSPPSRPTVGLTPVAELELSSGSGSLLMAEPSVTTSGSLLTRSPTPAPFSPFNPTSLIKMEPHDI
# Chain of ELF1 (P32519 whole entry): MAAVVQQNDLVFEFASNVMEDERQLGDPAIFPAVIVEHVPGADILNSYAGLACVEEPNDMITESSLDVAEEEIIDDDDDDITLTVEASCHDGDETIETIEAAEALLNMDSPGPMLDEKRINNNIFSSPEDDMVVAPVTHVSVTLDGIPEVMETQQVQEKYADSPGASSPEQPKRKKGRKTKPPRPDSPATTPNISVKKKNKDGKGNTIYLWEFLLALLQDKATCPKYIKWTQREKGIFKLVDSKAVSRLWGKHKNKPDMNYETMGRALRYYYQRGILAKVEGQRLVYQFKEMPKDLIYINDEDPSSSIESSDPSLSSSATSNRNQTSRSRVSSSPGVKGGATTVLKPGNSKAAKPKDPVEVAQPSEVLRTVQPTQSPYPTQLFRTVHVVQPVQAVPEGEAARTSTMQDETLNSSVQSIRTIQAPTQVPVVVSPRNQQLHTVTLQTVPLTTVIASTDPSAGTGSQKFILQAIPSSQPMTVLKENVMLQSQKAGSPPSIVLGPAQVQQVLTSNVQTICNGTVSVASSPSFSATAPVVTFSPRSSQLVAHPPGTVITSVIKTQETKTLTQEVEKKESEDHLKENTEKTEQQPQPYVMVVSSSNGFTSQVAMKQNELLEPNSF
# Chain of ETV1 (P50549 whole entry): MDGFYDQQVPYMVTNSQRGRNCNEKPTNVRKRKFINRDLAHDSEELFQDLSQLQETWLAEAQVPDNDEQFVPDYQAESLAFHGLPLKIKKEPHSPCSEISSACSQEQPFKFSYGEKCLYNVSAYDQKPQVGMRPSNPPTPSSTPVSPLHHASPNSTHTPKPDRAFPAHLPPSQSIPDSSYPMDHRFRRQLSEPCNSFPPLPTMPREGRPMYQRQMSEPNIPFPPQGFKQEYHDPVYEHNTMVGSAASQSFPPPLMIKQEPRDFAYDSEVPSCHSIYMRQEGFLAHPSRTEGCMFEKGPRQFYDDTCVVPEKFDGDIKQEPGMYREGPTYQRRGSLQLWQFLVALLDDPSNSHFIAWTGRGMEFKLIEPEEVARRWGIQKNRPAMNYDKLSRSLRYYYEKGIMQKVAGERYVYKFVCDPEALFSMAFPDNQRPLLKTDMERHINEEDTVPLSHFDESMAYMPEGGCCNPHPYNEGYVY
# Chain of SPIB (Q01892 whole entry): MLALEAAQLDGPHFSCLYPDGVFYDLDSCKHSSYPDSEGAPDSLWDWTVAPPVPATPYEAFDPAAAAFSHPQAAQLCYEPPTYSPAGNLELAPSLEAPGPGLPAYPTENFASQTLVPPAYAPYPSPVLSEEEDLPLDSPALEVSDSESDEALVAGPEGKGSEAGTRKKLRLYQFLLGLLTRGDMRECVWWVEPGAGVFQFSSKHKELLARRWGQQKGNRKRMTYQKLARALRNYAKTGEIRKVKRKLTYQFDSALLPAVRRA
sequence,measurement,setting,value
CCACAC,binding signal,FLI1,"1.07 fold enrichment (6-mer frequency, TF over GST control)"
same,binding signal,ELK1,"1.07 fold enrichment (6-mer frequency, TF over GST control)"
same,binding signal,GABPA,"1.1 fold enrichment (6-mer frequency, TF over GST control)"
same,binding signal,ERG,"1.07 fold enrichment (6-mer frequency, TF over GST control)"
same,binding signal,ELF1,"1.12 fold enrichment (6-mer frequency, TF over GST control)"
same,binding signal,EHF,"1.12 fold enrichment (6-mer frequency, TF over GST control)"
same,binding signal,SPIB,"1.04 fold enrichment (6-mer frequency, TF over GST control)"
same,binding signal,ELK3,"1.11 fold enrichment (6-mer frequency, TF over GST control)"
same,binding signal,FEV,"1.11 fold enrichment (6-mer frequency, TF over GST control)"
same,binding signal,ETV5,"1.11 fold enrichment (6-mer frequency, TF over GST control)"
same,binding signal,SPIC,"1.18 fold enrichment (6-mer frequency, TF over GST control)"
same,binding signal,ELF4,"1.1 fold enrichment (6-mer frequency, TF over GST control)"
same,binding signal,ETV1,"1.1 fold enrichment (6-mer frequency, TF over GST control)"
same,binding signal,ERF,"1.08 fold enrichment (6-mer frequency, TF over GST control)"
same,binding signal,ETV3L,"1.11 fold enrichment (6-mer frequency, TF over GST control)"
same,binding signal,ETS2,"1.03 fold enrichment (6-mer frequency, TF over GST control)"
same,binding signal,ETV3,"1 fold enrichment (6-mer frequency, TF over GST control)"
same,binding signal,ETV6,"1.02 fold enrichment (6-mer frequency, TF over GST control)"
